Screening data as filed in PubChem.
Hits are enriched below; roughly 7.6% of the tested compounds scored in any of these assays.
ELG1 repair inh = qHTS screen for small molecules that inhibit ELG1-dependent DNA repair in human embryonic kidney (HEK293T) cells expressing luciferase-tagged ELG1; 330,000 tested, 2.3% active; HEK293T ELG1-luciferase reporter, luminescence, 16 h; DNA damage induced by 5-fluorouridine; Potency, µM (doses to about 46.1 µM), for the others: top-dose activity change, negative = inhibition, usual class: inhibitors; further: potency means the concentration at half of the fitted maximal effect; on the % scale 0 is the no-effect control and ±100 the full control effect; nearly all actives have a fitted effect of over 55% in size
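Luminescence from the luciferase reporter, measured 30 min after ONE-Glo reagent at room temperature, was the read-out. Beforehand, 2,000 cells per well were exposed for 16 hr at 37 °C to 5-fluorouridine together with compound or vehicle.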
Giardia kill = Small Molecules that selectively kill Giardia lamblia: qHTS. Giardia lamblia trophozoite viability. activity change, % at 7.66 µM, hits read low. 340,000 tested, 0.15% active; in the data active means activity change below about -80%; inconclusive means between about -30% and that limit;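 further: parasites exposed to compound for two days anaerobically before the ATP read; on the % scale 0 is the no-effect control and ±100 the full control effect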
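Media and compound were dispensed first, then trophozoites at 100 cells/well; plates sat 48 hrs at 37 deg C without oxygen before ATP luminescence reagent was added and read after 15-30 min at room temperature.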
VP16 counter = VP16 counterscreen qHTS for inhibitors of ROR gamma transcriptional activity; Potency, µM (highest dose often 53.6 µM), for inactives: at the top dose activity, negative = inhibition, usual class: inhibitors; 310,000 tested, 3.5% active; Drosophila S2 Gal4-VP16 UAS-luciferase, luminescence, 20 h; AID 2546, 2010;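 further: Gal4-VP16 expression switched on by copper sulfate through the metallothionein promoter; potency means the concentration at half of the fitted maximal effect; on the % scale 0 is the no-effect control and ±100 the full control effect; nearly all actives have a fitted effect of over 50% in size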
RORgamma inh = qHTS for inhibitors of ROR gamma transcriptional activity | Nuclear receptor ROR-gamma (Mus musculus), P51450 | Drosophila S2 Gal4-RORgamma UAS-luciferase reporter, 20 h | Potency, µM (series often up to 53.6 µM), inactives show at the highest dose activity change, negative = inhibition, usual class: inhibitors | 310,000 tested, 5.4% active; further: potency means the concentration at half of the fitted maximal effect; on the % scale 0 is the no-effect control and ±100 the full control effect; nearly all actives have a fitted effect of over 60% in size
Target sequence (P51450 whole entry, looked up, the tested form may be a part): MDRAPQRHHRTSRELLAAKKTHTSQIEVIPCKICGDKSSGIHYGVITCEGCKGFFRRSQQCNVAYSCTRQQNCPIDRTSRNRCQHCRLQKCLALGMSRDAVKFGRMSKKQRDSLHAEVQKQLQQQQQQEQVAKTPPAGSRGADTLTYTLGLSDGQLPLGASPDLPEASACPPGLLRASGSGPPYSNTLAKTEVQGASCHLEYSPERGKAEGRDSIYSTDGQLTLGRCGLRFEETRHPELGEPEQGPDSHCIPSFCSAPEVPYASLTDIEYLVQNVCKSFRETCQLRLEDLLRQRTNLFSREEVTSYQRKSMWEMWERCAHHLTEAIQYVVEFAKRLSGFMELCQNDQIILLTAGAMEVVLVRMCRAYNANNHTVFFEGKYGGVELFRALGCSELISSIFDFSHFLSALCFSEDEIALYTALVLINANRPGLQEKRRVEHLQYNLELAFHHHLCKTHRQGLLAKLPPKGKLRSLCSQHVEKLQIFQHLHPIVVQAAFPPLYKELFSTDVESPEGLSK
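ROR gamma transcriptional activity was tracked as Gal4-UAS luciferase output in stably transfected Drosophila Schneider cells, with compound added 1 hr before 700 uM copper sulfate induction and a 20 hr ambient-temperature incubation.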
p53 reactivation = qHTS assay for re-activators of p53 using a Luc reporter | H1299 p53-A138V BP100-luciferase reporter, luminescence, 24 h | Potency, µM (top dose mostly 92.2 µM), without a hit: at the top dose activity change, positive = activation, actives largely listed as activators | 320,000 tested, 0.063% active; further: potency means the concentration at half of the fitted maximal effect; % of control where 0% means no effect; nearly all actives have a fitted effect of over 45% in size
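H1299 (p53-null), stable ts p53-A138V + BP100-Luc; 1000 cells/well, Opti-MEM/10% FBS; cpd 4 pt, 1:5; 24 h, 37 deg C, 5% CO2; detection reagent 10 min RT; luminescence.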
BRCA1 expr act = qHTS Assay to Identify Small Molecule Activators of BRCA1 Expression; AID 624202, 2012; MCF7-BRCA1-FFLuc reporter, luminescence, 48 h; response scale: scaled: vehicle 0%, 10 µM genistein 100%; Potency, µM (top dose mostly 46.1 µM), without a hit: top-dose activation, actives largely listed as activators; 380,000 tested, 1.1% active; further: potency means the concentration at half of the fitted maximal effect; nearly all actives have a fitted effect of over 80% in size
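Cells: MCF7-BRCA1-FFLuc, 2000/well. Exposure: 48 h, 37 °C, 5% CO2. Read: luminescence, 15 min post-substrate. Controls: genistein 10 microM (maximal activation), DMSO (neutral).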
Numbers without * were called inactive; ? = inconclusive; · = no result given; [ ] = remark or other dose. Unless noted, the call rests on the fitted dose curve; in most records, active means well fitted curve in the direction sought with a large enough effect; inconclusive means small, poorly fitted or top-dose-only effect, or another doubt; inactive means no such curve, though single readings can be large; an effect the other way counts as inactive or inconclusive.

SMILES	ELG1 repair inh	Giardia kill	VP16 counter	RORgamma inh	p53 reactivation	BRCA1 expr act
Cc1nn(CC2CCCCC2)c(N)c1-c1ccccc1	?	-6.7	11.2µM*	?	25.4%	?
c1ccc2sc(-c3ccncc3)nc2c1	?	20.8	21.1%	-22.5%	14.4%	?
N/C(=N\NC(=O)c1ccc(F)cc1)c1cc2ccccc2oc1=O	0.7%	-16.6	?	3.55µM*	2.3%	0.9%
CCOc1ccc2[nH]c(=O)c(C(c3nnnn3Cc3ccco3)N3CCCC(C)C3)cc2c1 (configuration not stated)	-4.3%	-4.2	-3.0%	28.0%	-3.0%	-42.2%
COc1ccc(CCN2CC(C(=O)N(C)CC(=O)Nc3cccc(F)c3)CC2=O)cc1OC (configuration not stated)	-0.5%	-5.8	13.7%	15.0%	-0.7%	-5.0%
Cc1cccc(NC(=S)N(Cc2cccs2)Cc2cc3cc(C)ccc3[nH]c2=O)c1	?	12.0	-1.8%	-6.6%	-6.7%	-18.6%
Cc1ccc(S(=O)(=O)O/N=C2\CCCc3ccccc32)cc1	1.7%	-14.1	11.7%	-2.4%	5.1%	-13.6%
CC(C)C(=O)N1CCN(c2c(Cl)cccc2[N+](=O)[O-])CC1	-23.9%	-4.0	7.0%	-2.7%	-5.7%	-10.0%
O=C(Nc1cccc(NC(=O)c2cncc(Br)c2)c1)c1cncc(Br)c1	20.6µM*	30.0	-14.1%	4.8%[1.91 µM]	9.1%	-13.5%
CC(=O)Oc1c(C)cc(Cl)cc1C(=O)Nc1ccc([N+](=O)[O-])cc1Cl	?	4.6	1µM*	1µM*	?	25.1%
O=C(N/N=C/c1cc(Br)ccc1O)Nc1ccccc1	-4.5%	-15.7	11.2µM*	2.51µM*	?	-83.9%
Cc1nc(-c2ccc(NC(=O)CC(C)C)cc2)cs1	?	-19.3	-18.5%	-0.6%	?	2.24µM*
O=c1cc(-c2ccccc2Cl)oc2ccc([N+](=O)[O-])c(O)c12	-2.8%	-13.5	3.2%	-13.0%	1.2%	1.2%
CCN1C(c2ccccc2)=C(c2ccccc2)S/C1=C/C=C1\SC(=S)N(C)C1=O	10.3µM*	-15.9	1.0%	29.3%	1.3%	-30.2%
COC(=O)CC1=NN(c2ccc(OC)cc2)C(=O)/C1=C\c1ccc(Cl)cc1	6.8%	-6.1	?	9.3%	-8.0%	-8.0%
CS(=O)(=O)N1CCN(C(=O)c2cccnc2)CC1	0.2%	-7.3	-7.0%	4.3%	-1.4%	11.5%
NNc1nc(N)c2c(n1)-c1ccccc1CC21CCCC1	?	-28.8	?	17.8µM*	1.3%	-15.8%
Cc1cccc(C)c1NC(=O)COC(=O)c1cccc2c1C(=O)c1ccccc1C2=O	11.6µM*	-1.3	-8.4%	-36.0%	-5.9%	-21.7%
CN1C2CCC1/C(=C\c1ccc(F)cc1)C(=O)/C2=C/c1ccc(F)cc1	18.4µM*	0.5	11.5%	-25.0%	1.8%	-76.6%
Cn1c(-c2cc(Cl)ccc2O)nc2c1c(=O)[nH]c(=O)n2Cc1ccccc1	-19.8%	3.6	-12.9%	28.8%	-5.7%	-49.7%
CCCN(CCC)S(=O)(=O)c1ccc(C(=O)Nc2nnc(COC)o2)cc1	18.3µM*	21.7	2.24µM*	0.562µM*	2.0%	-43.2%
C=CCn1c(COc2ccc(Cl)cc2)nnc1SCC(=O)NCC(=O)OCC	3.5%	2.3	?	11.2µM*	-8.2%	-0.5%
CCc1nn(C(CC)C(=O)NCc2cccc(OC)c2OC)c(=O)c2cc3occc3n12 (configuration not stated)	?	13.0	0.7%	?	-7.8%	-30.1%
Cc1cccc(C(=O)Oc2ccc(/C=N/NC(=O)c3ccc(O)cc3)cc2)c1	-0.2%	-10.7	?	-19.0%	15.3%	-17.2%
Cc1ccc(S(=O)(=O)N(C)Cc2nc(-c3ccc(Br)cc3)no2)cc1	-23.2%	22.9	-8.1%	?	15.2%	-0.1%
SMILES	ELG1 repair inh	Giardia kill	VP16 counter	RORgamma inh	p53 reactivation	BRCA1 expr act
CN1CCc2[nH]c3ccc(Cl)cc3c2C1	·	5.8	·	·	·	22.2%
O=C(Nc1ccccc1)c1ccc(S(=O)(=O)N2CCOCC2)cc1	5.1%	5.3	14.0%	36.7%	1.4%	24.1%
Cc1ccc(N(C)C(=O)CC(C)S(=O)(=O)c2ccc3c(c2)NC(=O)CO3)cc1 (configuration not stated)	-3.1%	-15.1	-10.5%	-2.5%	-0.3%	6.3%
CN(C)C(=S)SCC(=O)Nc1ccc(Cl)cc1Cl	?	-5.5	-6.7%	-3.3%	18.4%	10µM*
Cc1ccc(-c2nc(CSCC(=O)N3CCOCC3)c(C)o2)cc1	?	0.9	2.2%	-0.4%	26.8%	-0.7%
O=C(CSc1nc(=O)n(CCN2CCOCC2)c2c1CCCC2)Nc1ccc([N+](=O)[O-])cc1	-18.7%	-29.6	·	·	12.2%	-18.1%
O=C(NC(=S)N1CCN(c2ccccc2)CC1)c1ccc(S(=O)(=O)N2CCOCC2)cc1	18.3µM*	-2.2	0.631µM*	0.708µM*	-0.3%	-0.9%
O=C(NN1C(=O)C2CC=C(Cl)CC2C1=O)c1ccncc1 (configuration not stated)	9.3%	?	0.7%	-0.7%	2.0%	-0.3%
COC(=O)CSc1nnc(NC(=O)c2ccc3c(c2)OCO3)s1	?	?	?	6.31µM*	25.2%	47.4%
Oc1c(Br)cc(Br)cc1/C=N/NC(=S)N[C@H]1CC2C=CC1C2 (some centres not stated)	?	11.1	?	?	18.8%	-14.3%
Cc1ccc(O)c(Nc2c3ccccc3nc3ccccc23)c1	8.2µM*	-26.6	?	-32.3%	11.1%	-23.7%
Cc1ccc(-c2noc(CC(=O)c3ccc([N+](=O)[O-])cc3)n2)cc1	·	5.0	·	·	·	-0.6%
Cc1cccc(C)c1OCC(=O)Nc1cccc(NC(=O)c2ccco2)c1	18.4µM*	10.7	7.9%	16.4%	3.9%	-22.3%
